For some assays here: Potency and affinity values are given separately.

The target in assay [1] is T1, Methionyl-tRNA synthetase, putative (Leishmania donovani (strain BPK282A1)) (UniProt E9BF75).
T1 sequence (whole entry): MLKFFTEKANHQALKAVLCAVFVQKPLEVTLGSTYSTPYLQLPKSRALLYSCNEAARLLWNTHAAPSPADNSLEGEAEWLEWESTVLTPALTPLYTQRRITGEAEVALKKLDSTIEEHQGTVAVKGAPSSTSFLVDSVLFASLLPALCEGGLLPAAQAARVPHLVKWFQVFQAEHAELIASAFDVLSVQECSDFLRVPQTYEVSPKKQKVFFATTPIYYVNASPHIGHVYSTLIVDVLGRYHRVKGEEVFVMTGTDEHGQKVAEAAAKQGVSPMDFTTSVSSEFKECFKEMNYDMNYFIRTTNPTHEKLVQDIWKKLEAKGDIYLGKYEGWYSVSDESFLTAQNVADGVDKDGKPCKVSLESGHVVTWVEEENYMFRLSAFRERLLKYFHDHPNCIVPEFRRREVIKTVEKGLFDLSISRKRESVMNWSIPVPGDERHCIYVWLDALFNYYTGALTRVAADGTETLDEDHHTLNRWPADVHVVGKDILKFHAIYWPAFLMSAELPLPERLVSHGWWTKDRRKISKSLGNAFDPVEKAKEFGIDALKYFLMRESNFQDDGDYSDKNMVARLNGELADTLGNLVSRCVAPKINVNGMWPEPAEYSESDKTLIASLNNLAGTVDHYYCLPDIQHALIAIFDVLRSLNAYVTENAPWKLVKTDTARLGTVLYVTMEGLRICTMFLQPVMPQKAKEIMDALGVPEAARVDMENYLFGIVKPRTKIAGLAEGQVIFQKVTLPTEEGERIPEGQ
The assay is described as follows: Leishmania donovani Methionine tRNA synthetase (LdMetRS):v7. Dose response assay. The class given is functional. Details: conc 80 nM, time 150 minutes.

Assay [2] deals with Protein translocase subunit SecA (Escherichia coli (strain K12)) (UniProt P10408). The assay is described as follows: Assay to Identify E. coli SecA ATPase Inhibitors. Details: scale not given: direction of the effect not stated beside the values. The note with it: 30 µM. The class given is functional.
Sequence of Protein translocase subunit SecA (Escherichia coli (strain K12)) (P10408 whole entry): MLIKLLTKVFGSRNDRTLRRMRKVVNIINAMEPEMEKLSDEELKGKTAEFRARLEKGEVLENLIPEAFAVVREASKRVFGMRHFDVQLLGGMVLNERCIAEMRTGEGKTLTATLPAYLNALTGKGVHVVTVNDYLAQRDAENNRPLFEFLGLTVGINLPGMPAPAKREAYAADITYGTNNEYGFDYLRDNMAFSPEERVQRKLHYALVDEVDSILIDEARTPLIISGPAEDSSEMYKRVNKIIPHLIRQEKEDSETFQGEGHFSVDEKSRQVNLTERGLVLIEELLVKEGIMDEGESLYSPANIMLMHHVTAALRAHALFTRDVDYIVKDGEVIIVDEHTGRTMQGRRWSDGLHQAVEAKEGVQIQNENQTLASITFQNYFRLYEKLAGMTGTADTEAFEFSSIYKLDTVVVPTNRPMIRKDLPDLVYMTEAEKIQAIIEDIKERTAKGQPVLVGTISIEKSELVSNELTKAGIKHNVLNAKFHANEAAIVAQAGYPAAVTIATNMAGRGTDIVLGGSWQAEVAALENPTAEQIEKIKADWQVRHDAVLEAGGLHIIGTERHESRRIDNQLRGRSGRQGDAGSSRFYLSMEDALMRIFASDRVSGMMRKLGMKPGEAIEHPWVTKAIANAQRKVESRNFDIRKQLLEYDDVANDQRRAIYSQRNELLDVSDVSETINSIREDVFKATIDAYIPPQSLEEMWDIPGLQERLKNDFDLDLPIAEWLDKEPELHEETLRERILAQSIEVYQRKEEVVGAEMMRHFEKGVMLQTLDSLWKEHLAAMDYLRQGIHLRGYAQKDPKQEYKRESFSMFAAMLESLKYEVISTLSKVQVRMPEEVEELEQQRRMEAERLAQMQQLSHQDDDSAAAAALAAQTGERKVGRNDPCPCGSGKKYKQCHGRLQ
Assay [3] addresses T2, Ubiquitin-activating enzyme e1, putative (Leishmania donovani (strain BPK282A1)) (UniProt E9BSI1).
T2 sequence (whole entry): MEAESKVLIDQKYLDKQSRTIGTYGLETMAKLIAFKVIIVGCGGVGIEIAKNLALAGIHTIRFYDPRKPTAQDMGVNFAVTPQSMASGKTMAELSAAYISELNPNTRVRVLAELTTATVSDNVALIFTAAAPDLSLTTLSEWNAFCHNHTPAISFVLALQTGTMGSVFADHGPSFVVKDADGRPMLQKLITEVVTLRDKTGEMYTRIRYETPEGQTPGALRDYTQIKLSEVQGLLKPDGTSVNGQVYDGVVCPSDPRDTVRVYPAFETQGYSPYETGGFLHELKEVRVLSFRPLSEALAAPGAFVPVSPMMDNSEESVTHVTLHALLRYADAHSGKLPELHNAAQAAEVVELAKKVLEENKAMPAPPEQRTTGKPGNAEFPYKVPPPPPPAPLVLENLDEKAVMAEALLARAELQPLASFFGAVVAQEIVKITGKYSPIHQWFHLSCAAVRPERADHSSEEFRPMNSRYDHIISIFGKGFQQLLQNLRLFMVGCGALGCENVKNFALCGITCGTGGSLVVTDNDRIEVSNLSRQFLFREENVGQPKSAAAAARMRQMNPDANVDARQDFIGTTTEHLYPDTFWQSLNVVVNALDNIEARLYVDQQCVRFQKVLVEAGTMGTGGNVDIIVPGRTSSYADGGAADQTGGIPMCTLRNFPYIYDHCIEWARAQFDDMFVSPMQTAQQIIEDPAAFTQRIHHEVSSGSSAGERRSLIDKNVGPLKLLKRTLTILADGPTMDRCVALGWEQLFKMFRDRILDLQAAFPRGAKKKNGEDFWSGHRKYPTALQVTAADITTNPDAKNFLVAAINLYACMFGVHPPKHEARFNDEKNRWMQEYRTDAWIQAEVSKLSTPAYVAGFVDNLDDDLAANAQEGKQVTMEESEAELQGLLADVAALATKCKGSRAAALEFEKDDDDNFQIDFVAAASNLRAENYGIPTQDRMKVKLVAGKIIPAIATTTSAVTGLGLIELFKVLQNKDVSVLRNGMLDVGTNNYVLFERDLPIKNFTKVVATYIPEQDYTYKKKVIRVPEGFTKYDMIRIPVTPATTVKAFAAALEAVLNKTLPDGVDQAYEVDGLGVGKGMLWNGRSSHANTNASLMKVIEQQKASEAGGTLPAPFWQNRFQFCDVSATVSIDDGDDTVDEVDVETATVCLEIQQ
Nature of the assay: Leishmania donovani Ubiquitin Activating Enzyme (LdE1). Type of assay: functional. The note with it: 30 µM. Details: scale not given: direction of the effect not stated beside the values.

The target of assay [4] is T3, Aspartate--tRNA(Asp/Asn) ligase (Mycobacterium tuberculosis (strain ATCC 25618 / H37Rv)) (UniProt P9WFW3). Also: in the data most compounds retested in dose-response had high values.
T3 sequence (whole entry): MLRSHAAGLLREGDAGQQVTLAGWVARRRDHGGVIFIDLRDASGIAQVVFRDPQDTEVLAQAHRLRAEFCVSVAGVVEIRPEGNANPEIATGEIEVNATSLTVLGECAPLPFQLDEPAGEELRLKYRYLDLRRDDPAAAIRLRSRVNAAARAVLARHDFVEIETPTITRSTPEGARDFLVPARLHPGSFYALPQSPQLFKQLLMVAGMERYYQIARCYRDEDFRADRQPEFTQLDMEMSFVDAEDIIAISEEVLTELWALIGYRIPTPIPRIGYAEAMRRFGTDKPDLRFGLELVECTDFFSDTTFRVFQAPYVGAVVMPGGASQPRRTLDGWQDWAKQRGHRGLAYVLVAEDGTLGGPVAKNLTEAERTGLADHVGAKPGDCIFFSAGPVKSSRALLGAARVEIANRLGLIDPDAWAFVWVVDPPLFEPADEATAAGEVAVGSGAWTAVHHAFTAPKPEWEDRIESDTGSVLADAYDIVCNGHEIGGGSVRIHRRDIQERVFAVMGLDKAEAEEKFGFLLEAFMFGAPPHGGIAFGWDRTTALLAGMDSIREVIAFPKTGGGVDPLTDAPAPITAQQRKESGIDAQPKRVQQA
Nature of the assay: Assay for Asp RNA synthetase-1 from Mycobacterium tuberculosis. Type of assay: functional. Details: scale not given: direction of the effect not stated beside the values. The note with it: 30 µM.

Assay [5] has as its target AMP-activated protein kinase, AMPK (Homo sapiens) (UniProt P54646+O43741+P54619+Q9UGJ0+Q9Y478+Q13131+Q9UGI9). The assay is described as follows: AMP-dependent Kinase enzyme assay. An in vitro enzyme assay that detects ADP turnover that is directly proportional to AMPK activity. This uses naive AMPK that is activated during the assay with MK-8722. Details: scale not given: direction of the effect not stated beside the values. Type of assay: functional. The following applies: 30 µM.

The target in assay [6] is Sialic acid-binding Ig-like lectin 9 (Homo sapiens) (UniProt Q9Y336). The assay is described as follows: Hs-Siglec9 ALPHAscreen SOP 20170721. The following applies: 10 µM. Details: scale not given: direction of the effect not stated beside the values. (In Alpha technology, singlet oxygen from a donor bead excites a nearby acceptor bead.)
Sequence of Sialic acid-binding Ig-like lectin 9 (Homo sapiens) (Q9Y336 whole entry): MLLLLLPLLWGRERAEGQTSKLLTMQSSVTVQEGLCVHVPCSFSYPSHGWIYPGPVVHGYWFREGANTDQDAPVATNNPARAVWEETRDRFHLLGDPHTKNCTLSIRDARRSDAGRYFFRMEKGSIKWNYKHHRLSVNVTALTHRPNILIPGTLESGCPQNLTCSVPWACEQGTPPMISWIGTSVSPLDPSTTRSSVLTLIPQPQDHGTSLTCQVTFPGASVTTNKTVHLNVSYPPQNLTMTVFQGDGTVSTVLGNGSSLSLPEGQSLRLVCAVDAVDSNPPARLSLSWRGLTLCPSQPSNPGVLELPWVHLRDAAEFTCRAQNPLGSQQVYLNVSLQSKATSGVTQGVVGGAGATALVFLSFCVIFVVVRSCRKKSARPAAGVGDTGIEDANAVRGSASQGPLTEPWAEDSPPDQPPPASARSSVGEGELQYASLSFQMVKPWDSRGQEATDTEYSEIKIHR
The subject of assay [7] is Trypanosoma cruzi. Nature of the assay: Trypanosoma cruzi phosphomannomutase and mannose-1-phosphate guanylyltransferase assay. Type of assay: functional. Details: scale not given: direction of the effect not stated beside the values. The following applies: 10 µM.
Assay [8] has as its target T4, Arginase-2, mitochondrial (Homo sapiens) (UniProt P78540).
T4 sequence (whole entry): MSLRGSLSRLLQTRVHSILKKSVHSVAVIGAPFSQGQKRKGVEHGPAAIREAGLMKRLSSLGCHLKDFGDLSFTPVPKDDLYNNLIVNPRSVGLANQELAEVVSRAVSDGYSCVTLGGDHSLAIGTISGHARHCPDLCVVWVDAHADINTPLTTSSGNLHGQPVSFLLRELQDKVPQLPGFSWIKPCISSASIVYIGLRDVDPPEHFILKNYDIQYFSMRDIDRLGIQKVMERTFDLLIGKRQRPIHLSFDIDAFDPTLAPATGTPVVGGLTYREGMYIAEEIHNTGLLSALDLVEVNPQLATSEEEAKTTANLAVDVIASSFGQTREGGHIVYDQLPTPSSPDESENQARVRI
Nature of the assay: in vitro enzyme assay to detect the production of urea directly proportional to the activity of Arginase II. Details: scale not given: in the data most compounds retested in dose-response had high values. The class given is functional.

The target of assay [9] is T5, Proteasome subunit beta (Trypanosoma cruzi) (UniProt O96673).
T5 sequence (whole entry): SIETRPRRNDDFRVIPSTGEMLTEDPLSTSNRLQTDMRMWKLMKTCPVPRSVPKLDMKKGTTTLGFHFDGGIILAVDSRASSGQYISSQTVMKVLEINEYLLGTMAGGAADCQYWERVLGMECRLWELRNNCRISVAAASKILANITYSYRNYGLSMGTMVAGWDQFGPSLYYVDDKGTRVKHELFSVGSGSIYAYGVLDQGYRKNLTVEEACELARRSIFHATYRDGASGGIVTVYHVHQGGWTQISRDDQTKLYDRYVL
Nature of the assay: Trypanosoma cruzi proteasome chymotrypsin-like activity (TcProtChymo) assay. The following applies: 9.37 µM. Details: scale not given: in the data most compounds retested in dose-response had high values. Type of assay: functional.

The species named for assay [10] is Homo sapiens. Nature of the assay: To identify inhibition of the IFN signalling (Jak-Stat) pathway via expression of an eGFP reporter gene under the control of an IFN-stimulated response element (ISRE) containing MxA promoter. The note with it: 30 µM. Details: scale not given: direction of the effect not stated beside the values. Type of assay: functional. On the technique in general: Reporter assays use an easily measured gene product as a stand-in for the process of interest.

Assay [11] concerns the target Shiga toxin 2 (Escherichia coli O157:H7) (UniProt P09385+P09386). Nature of the assay: E. coli 0.157:H7 Shiga Toxin SOP - stx2 screening assay. The class given is functional. Details: scale not given: direction of the effect not stated beside the values. The note with it: 30 µM.
Assay [12] concerns the target T6, Tyrosyl-tRNA synthetase, putative (Trypanosoma cruzi (strain CL Brener)) (UniProt Q4DSP6).
T6 sequence (whole entry): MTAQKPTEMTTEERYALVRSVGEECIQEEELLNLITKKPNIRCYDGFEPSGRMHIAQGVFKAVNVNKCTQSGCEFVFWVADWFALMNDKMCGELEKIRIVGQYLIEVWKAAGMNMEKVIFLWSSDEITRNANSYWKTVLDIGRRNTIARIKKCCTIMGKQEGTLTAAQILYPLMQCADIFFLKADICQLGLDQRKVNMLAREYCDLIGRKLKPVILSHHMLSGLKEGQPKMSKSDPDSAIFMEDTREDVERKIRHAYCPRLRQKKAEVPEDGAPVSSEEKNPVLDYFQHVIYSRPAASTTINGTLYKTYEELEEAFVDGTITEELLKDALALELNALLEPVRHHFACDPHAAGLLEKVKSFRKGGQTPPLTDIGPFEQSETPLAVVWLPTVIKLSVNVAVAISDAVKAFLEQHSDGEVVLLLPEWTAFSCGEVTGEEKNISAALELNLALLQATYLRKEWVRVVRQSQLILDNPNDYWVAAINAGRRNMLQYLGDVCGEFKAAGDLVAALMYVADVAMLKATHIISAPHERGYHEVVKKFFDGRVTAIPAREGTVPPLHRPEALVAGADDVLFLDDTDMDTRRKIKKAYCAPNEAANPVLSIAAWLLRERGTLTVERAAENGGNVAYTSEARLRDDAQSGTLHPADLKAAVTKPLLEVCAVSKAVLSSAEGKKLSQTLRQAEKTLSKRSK
The assay is described as follows: Trypanosoma cruzi tyrosyl tRNA synthetase (TcYRS) _High Tyrosine SOP. The class given is functional. Details: scale not given: in the data most compounds retested in dose-response had high values. The following applies: 30 µM.

Assay [13] addresses T6, Tyrosyl-tRNA synthetase, putative (Trypanosoma cruzi (strain CL Brener)). Nature of the assay: Trypanosoma cruzi tyrosyl tRNA synthetase (TcYRS) SOP. Details: scale not given: direction of the effect not stated beside the values. The following applies: 30 µM. The class given is functional.
In assay [14] the target is Chromo domain-containing protein 1 (Saccharomyces cerevisiae (strain ATCC 204508 / S288c) (Baker's yeast)) (UniProt P32657). The assay is described as follows: ScCHD-1 Enzyme Inhibition Assay. Type of assay: functional. Details: scale not given: in the data most compounds retested in dose-response had high values. The following applies: 30 µM.
Sequence of Chromo domain-containing protein 1 (Saccharomyces cerevisiae (strain ATCC 204508 / S288c) (Baker's yeast)) (P32657 whole entry, the tested form may be a part): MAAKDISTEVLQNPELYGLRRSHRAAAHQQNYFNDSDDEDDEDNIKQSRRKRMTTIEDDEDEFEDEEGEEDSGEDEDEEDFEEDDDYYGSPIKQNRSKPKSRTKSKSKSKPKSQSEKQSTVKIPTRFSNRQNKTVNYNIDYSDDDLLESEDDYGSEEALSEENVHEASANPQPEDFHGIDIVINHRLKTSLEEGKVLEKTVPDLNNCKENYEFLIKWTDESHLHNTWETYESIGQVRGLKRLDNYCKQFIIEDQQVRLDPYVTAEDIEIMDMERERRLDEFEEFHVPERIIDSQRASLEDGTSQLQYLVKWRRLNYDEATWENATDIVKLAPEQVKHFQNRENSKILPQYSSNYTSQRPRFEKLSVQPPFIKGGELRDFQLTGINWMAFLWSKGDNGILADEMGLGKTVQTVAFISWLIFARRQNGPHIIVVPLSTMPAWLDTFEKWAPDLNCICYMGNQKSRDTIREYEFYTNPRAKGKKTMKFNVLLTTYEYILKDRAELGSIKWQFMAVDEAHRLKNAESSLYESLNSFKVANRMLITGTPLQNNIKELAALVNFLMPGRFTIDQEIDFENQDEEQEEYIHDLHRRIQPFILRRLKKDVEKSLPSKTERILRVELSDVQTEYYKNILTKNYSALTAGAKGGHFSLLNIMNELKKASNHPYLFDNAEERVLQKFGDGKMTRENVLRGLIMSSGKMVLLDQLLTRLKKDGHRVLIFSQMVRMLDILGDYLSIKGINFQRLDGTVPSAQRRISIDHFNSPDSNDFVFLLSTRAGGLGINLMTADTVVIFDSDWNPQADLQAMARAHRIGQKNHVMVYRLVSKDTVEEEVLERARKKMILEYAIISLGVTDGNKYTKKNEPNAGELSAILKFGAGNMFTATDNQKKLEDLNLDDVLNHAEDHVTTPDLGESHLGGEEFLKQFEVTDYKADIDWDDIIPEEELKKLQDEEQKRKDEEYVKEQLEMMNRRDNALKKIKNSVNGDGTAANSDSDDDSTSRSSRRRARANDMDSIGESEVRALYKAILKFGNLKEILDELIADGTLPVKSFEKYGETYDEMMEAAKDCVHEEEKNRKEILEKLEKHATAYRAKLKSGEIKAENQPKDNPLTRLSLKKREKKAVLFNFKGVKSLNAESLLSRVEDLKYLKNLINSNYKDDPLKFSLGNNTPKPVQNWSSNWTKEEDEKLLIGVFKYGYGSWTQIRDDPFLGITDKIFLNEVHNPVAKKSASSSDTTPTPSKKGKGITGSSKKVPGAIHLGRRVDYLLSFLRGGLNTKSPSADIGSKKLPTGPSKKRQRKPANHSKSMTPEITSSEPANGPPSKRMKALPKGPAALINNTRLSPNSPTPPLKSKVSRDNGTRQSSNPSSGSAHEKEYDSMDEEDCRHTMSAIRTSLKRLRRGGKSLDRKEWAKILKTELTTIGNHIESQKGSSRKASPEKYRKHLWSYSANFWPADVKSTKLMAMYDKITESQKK

For `O=C(O)CN1CCC(F)(F)C2(CCN(c3ccccn3)C2)C1` (centres undefined), the PXC50 in assay [1] (MAX_EFFECT 7.981220657) and in [1] (MAX_EFFECT 9.814814815) was less than 4 each time.
On to `O=C1CSC(c2ccc(O)c(Cl)c2)c2c(n(C3CCOCC3)[nH]c2=O)N1` (centres undefined), for which the Percent Effect in assay [2] is -3.7%; in assay [3] it was 20%; in assay [4], -0.726%; in [5], 0.0426%; in assay [6] it was 4.6%; in assay [7], 2.36%. The Percent Effect is 4.87% in assay [8] (30 µM); -14.3% in [8] (33.3 µM); 8.87% in assay [9]; 8.4% in assay [10]; -12.7% in assay [11]; 9.52% in assay [12]. In addition, the Percent Effect in [13] was 17.9%; in [14], -15.1%.
Take `c1cc(NC2CC3(CCN(Cc4cc[nH]n4)C3)C2)ncn1` (centres undefined): the Percent Effect was -3.9% in assay [2]; -4.05% in assay [3]; -4.78% in assay [4]; 5.87% in [5]; 0.0436% in [6]; 5.73% in assay [7]. Besides, the Percent Effect in assay [8] (33.3 µM) was -3.02%; in assay [9], 2.18%; in assay [10], -4.19%; in [11], 0.0104%; in assay [12], 2.15%; in assay [13] it was 3.9%. Besides, the Percent Effect in [14] was -8.87%.

The record behind these values is ChEMBL document CHEMBL3988442, “University of Dundee, Small-Polar-MMV Screening Library” (2021).
